Assay outcomes from PubChem.
TcdB GH inh = inhibitors of Clostridioides difficile toxin B glycohydrolase; P18177; TcdB glycohydrolase enzymatic assay, plate reader; inhibition, % at 9.99 µM; 0.24% of 350,000 active; AID 652162; in the data active = inhibition above about 10%
MazEF act = MazEF (E. coli) toxin RNase activation | P0AE70 | FAM/BHQ RNA-DNA oligo cleavage fluorescence, 5 h | activation, % at 20 µM | 0.32% of 350,000 active | AID 504720; in the data active = activation above about 50%
Target sequence (P0AE70 whole entry, looked up): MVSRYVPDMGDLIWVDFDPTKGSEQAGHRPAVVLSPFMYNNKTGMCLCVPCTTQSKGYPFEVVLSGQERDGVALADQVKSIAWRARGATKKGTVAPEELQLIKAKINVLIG
Mtb betalactam = beta-lactam sensitization of Mtb H37Rv | inhibition, % at 25 µM | 0.27% of 330,000 active | M. tuberculosis H37Rv growth with meropenem, percent inhibition; call rule not given here;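 also: growth measured after seven days incubation then overnight dye step; 0% = bacteria only wells and 100% = bacteria with antibiotic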
UGM FP inh = blocks M. tuberculosis UGM enzyme; P9WIQ1; purified UGM, fluorescence polarization probe displacement; inhibition, % at 10 µM; 0.06% of 320,000 active; in the data active = inhibition above about 10%, passing the limit was not always enough
RecA intein inh = inhibitors of M. tuberculosis RecA intein splicing | AID 2221 | cell-free RecA intein splicing, fluorescence | inhibition, % (test concentration not listed) | 0.75% of 290,000 active | P9WHJ3; in the data active = inhibition above about 30%;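 also: 0% = vehicle wells and 100% = reference inhibitor control wells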
Rv3671c inh = inhibitors of M. tuberculosis serine protease Rv3671c; 0.048% of 320,000 active; AID 2606; P9WHR9; inhibition, % at 5.96 µM; in the data active = inhibition above about 38%;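 also: extracellular domain of Rv3671c used as enzyme; 0% = enzyme with DMSO and 100% = no enzyme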
Target sequence (P9WHR9 whole entry, looked up, the tested form may be a part): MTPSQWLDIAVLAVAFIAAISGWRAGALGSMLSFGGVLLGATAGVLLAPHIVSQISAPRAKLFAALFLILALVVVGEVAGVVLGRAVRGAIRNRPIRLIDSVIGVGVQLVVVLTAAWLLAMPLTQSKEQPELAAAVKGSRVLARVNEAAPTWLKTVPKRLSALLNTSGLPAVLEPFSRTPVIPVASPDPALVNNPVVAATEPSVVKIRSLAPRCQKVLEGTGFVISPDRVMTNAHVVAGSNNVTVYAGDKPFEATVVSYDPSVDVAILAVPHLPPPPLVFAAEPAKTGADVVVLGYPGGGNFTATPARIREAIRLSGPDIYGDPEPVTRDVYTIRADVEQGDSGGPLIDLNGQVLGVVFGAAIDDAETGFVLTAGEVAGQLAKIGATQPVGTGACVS
Starred values were filed as active, the others as inactive; i = inactive; nt = not tested or not shown; + = active, no number. The list is not random: actives were taken first. Their share in the collection is about 0.97%.

SMILES | TcdB GH inh | MazEF act | Mtb betalactam | UGM FP inh | RecA intein inh | Rv3671c inh
Cc1cccc(N2CC(C(=O)OCC(=O)c3ccc(OC(=O)c4cccs4)cc3)CC2=O)c1C (configuration not stated) | nt | -3 | 1 | 0 | 36* | -4
CCOC(=O)CSC1=NC(=O)/C(=C/c2ccc(Br)cc2)S1 | 0 | -33 | 100 | -2 | 14 | -8
O=C(Nc1ccc(-c2csnn2)cc1)C1CC1 | 0 | 10 | 93 | -1 | -6 | 1
C[C@@H]1CN([C@H](C)CO)C(=O)c2cccc(N(C)C)c2O[C@@H]1CN(C)S(=O)(=O)c1ccccc1 | 1 | nt | nt | nt | nt | nt
COc1ccccc1-c1cn(CC[C@H]2CC[C@H](NC(=O)c3ccccc3F)[C@@H](CO)O2)nn1 | 0 | nt | nt | nt | nt | nt
Cc1ccn2c(=S)[nH]nc2c1 | -2 | -2 | nt | nt | nt | nt
C[C@H](CO)N1C[C@H](C)[C@@H](CN(C)Cc2ccccc2)Oc2ncc(C3=CCCCC3)cc2C1=O | 0 | nt | nt | nt | nt | nt
COc1ccc2nc(SCC(C)=O)c(C#N)cc2c1 | nt | 934* | -5 | -2 | -2 | -3
CC(C)c1ccc(C2C3CSCC=C3C(C#N)=C(N)C2(C#N)C#N)cc1 (configuration not stated) | nt | nt | 6 | 2 | 36* | -12
COc1ccc(NC(=O)N(C)C[C@H]2Oc3ncc(-c4ccc(C#N)cc4)cc3C(=O)N([C@@H](C)CO)C[C@H]2C)cc1 | 1 | nt | nt | nt | nt | nt
C[C@H](O)C#Cc1cnc2c(c1)C(=O)N([C@@H](C)CO)C[C@H](C)[C@H](CN(C)C(=O)Cc1ccncc1)O2 | 1 | nt | nt | nt | nt | nt
Cn1cnc([N+](=O)[O-])c1Sc1ccc(C(C)(C)C)cc1 | 1 | 13 | 43 | 3 | 31* | -3
Cc1c(NC(=O)COC(=O)c2cc(-c3cccc4ccccc34)nc3ccccc23)c(=O)n(-c2ccccc2)n1C | nt | 62* | 0 | 3 | 5 | -5
c1ccc2[nH]c(CN3CCOCC3)nc2c1 | nt | -6 | 3 | 1 | -5 | 4
O=C(Nc1cc(Sc2ccccn2)cc([N+](=O)[O-])c1)c1cccc(Cl)c1 | 0 | 76* | 9 | 0 | 10 | -86
Brc1cc2[nH]cnc2c2ccccc12 | 5 | 5 | 20 | 2 | -2 | -1
O=C(C[C@H]1C[C@@H]2c3cc(NC(=O)C4CCOCC4)ccc3O[C@@H]2[C@@H](CO)O1)NCc1cc(F)ccc1F | 0 | nt | nt | nt | nt | nt
CC(Cc1ccccc1)=NNc1ccc([N+](=O)[O-])cc1[N+](=O)[O-] | 1 | -6 | nt | nt | nt | nt
CC(C)N1CCN(Cc2cc3c(cc2Cl)OCO3)CC1CCO (configuration not stated) | 0 | 83* | 4 | 5 | -3 | 5
CCCn1nc(-c2ccccc2)c2nc3ccccc3nc21 | nt | + | 1 | -1 | nt | -18
O=C(Cc1ccccn1)N1CC2(C1)[C@H](c1ccccc1)[C@H](CO)N2C(=O)c1cccnc1 | 0 | nt | nt | nt | nt | nt
O=C(NNc1ccc(-c2csnn2)cc1)c1cc(Cl)cc(Cl)c1 | 18* | 2 | 97 | -1 | 3 | -7
CN1[C@@H]2Cn3c(ccc(C4=CCCCC4)c3=O)[C@H]1[C@@H](C(=O)NCc1cccc(F)c1)[C@@H]2CO | 2 | nt | nt | nt | nt | nt
Nc1c(C(=O)C2CC2)sc2nc(-c3cccs3)cc(C(F)(F)F)c12 | nt | + | 2 | 6 | 0 | 0
CC(Cc1ccccc1)=NNS(=O)(=O)c1ccc([N+](=O)[O-])cc1 | 0 | 88* | nt | nt | nt | nt
SMILES | TcdB GH inh | MazEF act | Mtb betalactam | UGM FP inh | RecA intein inh | Rv3671c inh
O=C(O)c1cc(-c2ccccc2Cl)n(-c2cccc(Cl)c2)n1 | 13* | -11 | 14 | 4 | 3 | 5
NNC(=O)CNC(=O)Nc1n[nH]c(=S)s1 | 10* | nt | nt | nt | nt | nt
Nc1cc(OCC(F)(F)F)cc([N+](=O)[O-])c1 | nt | 3 | 8 | 0 | -3 | -7
Cc1cc(C)c(CSc2ncc(-c3ccc([N+](=O)[O-])cc3)[nH]2)c(C)c1 | nt | 76* | 95 | -2 | 1 | -16
Cn1c(=O)c2[nH]c(-c3ccccc3)c(O)c2n(C)c1=O | -1 | + | 3 | nt | -13 | 6
Cc1cccc(NC(=S)N=Nc2c(O)n(CN3CCOCC3)c3ccccc23)c1C | nt | 10 | 23 | -1 | 22 | 15
COc1ccc2c3c(n(C)c2c1)[C@@H](CO)N(C(=O)NC1CCCCC1)CC31CN(C)C1 | 1 | nt | nt | nt | nt | nt
COCCn1c(NC(=S)NC(=O)C2CC2)cc(=O)[nH]c1=O | 23* | 2 | -12 | -2 | -2 | 9
Cc1ccc(S(=O)(=O)N(C)C[C@H]2Oc3ccc(NC(=O)Cc4cn(C)c5ccccc45)cc3C(=O)N([C@@H](C)CO)C[C@@H]2C)cc1 | 0 | nt | nt | nt | nt | nt
Cc1ccc(-c2ccc([C@H]3[C@H]4CN(C(=O)Nc5cccc(F)c5)CC(=O)N4[C@H]3CO)cc2)cc1 | -2 | nt | nt | nt | nt | nt
C[C@@H]1CN([C@@H](C)CO)C(=O)c2cccc(NC(=O)c3ccc(-c4nccs4)cc3)c2O[C@H]1CN(C)Cc1ccc(Oc2ccccc2)cc1 | -8 | nt | nt | nt | nt | nt
CCCCn1c(O)c(N=Nc2ccccn2)c2ccccc21 | nt | 8 | 87 | 3 | 12 | -2
NC(=O)C1(Nc2ccc(-c3ccc(Br)cc3)cc2)CCCC1 | 11* | -4 | nt | nt | nt | nt
C[C@@H]1CN([C@H](C)CO)C(=O)Cc2cc(NC(=O)Cc3cn(C)c4ccccc34)ccc2O[C@@H]1CN(C)C(=O)NC1CCCCC1 | 1 | nt | nt | nt | nt | nt
COc1cccc(C2C(C(=O)c3ccc(C)o3)=C(O)C(=O)N2c2cc(C)on2)c1 (configuration not stated) | 1 | 0 | 3 | 1 | 0 | 10
CN(C)c1ccc(C(=O)n2nnc3ccccc32)cc1 | nt | -2 | 9 | -1 | 49* | 0
CCOC(=O)c1cnc(SCC(=O)N2CCc3ccccc32)nc1N | nt | 68* | 0 | 3 | 1 | 0
Oc1ccc2c(ccc3[nH]cnc32)c1 | 17* | 5 | 0 | 1 | -5 | 8
C[C@@H]1CN([C@H](C)CO)C(=O)c2cc(NC(=O)c3ccncc3)ccc2O[C@@H](C)CCCCO[C@@H]1CN(C)S(=O)(=O)c1ccc(Cl)cc1 | 0 | nt | nt | nt | nt | nt
O=C(CSc1nnc(-c2c[nH]c3ccccc23)o1)N(Cc1ccccc1)c1ccc(F)cc1 | nt | 0 | -6 | 0 | 1 | -90
CC(=O)Nc1ccc(N(C(=O)c2ccco2)C(C(=O)NC2CCCCC2)c2ccccc2)cc1 (configuration not stated) | 0 | -2 | -4 | 2 | 0 | -5
Cc1ccc(-c2csc(NC(=O)CSC3=NCCS3)n2)cc1 | nt | 10 | 99 | 0 | 58* | -19
COC(=O)N/N=C/c1cccs1 | 4 | 4 | 0 | 1 | 5 | 5
COc1ccc(/C=C2/SC(=S)N(CCC(=O)Nc3cccnc3)C2=O)cc1OC | 1 | -6 | nt | nt | nt | nt
COc1cc(/C=C/C(=O)OCC(=O)NCc2ccco2)ccc1O | 15* | 2 | 2 | -2 | -1 | -8
O=C(Nc1ccc(F)cc1)c1nn(-c2ccccc2)c(=O)cc1Cl | 1 | 2 | nt | nt | 31* | nt
